Screening results as filed in PubChem BioAssay.
Hits are enriched below; roughly 2.9% of the tested compounds scored in any of these assays.
EPAC2 antag – human EPAC2 antagonism, validation. Q8WZA2. EPAC2 Rap1B BODIPY-GDP exchange, fluorescence. Potency, µM (doses to about 112 µM), usual class: inhibitors. 1.7% of 16,000 active; note: nearly all actives have a fitted effect of over 40% in size
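Normalized against a 6.5 mM cAMP agonist control, compounds were tested on 100 nM EPAC2 exchanging Rap1B-bound BODIPY-GDP (250 nM) for 50 uM GDP. Fluorescence drop (ex 480, em 540 nm) was tracked at room temperature over 30 min at 5-min intervals.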
EPAC1 ag val – validation of human EPAC1 agonists; O95398; EPAC1 Rap1b BODIPY-GDP exchange, fluorescence; Potency, µM, most hits filed as activators; 1% of 16,000 active; note: nearly all actives have a fitted effect of over 70% in size
A number is an active result; – = inactive; ? = inconclusive; ! = not confirmed by another sample. Calls come from the whole dose curve; as a rule, active = well fitted curve in the direction sought with a large enough effect; inconclusive = small, poorly fitted or top-dose-only effect, or another doubt; inactive = no such curve, though single readings can be large; an effect the other way counts as inactive or inconclusive.

SMILES	EPAC2 antag	EPAC1 ag val
Oc1ccc(Cl)cc1Cc1cc(Cl)ccc1O	89µM!	?
N[C@H](C(=O)O)C(O)C(O)C(O)CO (stereo partly specified)	–	112µM
CC[C@@]1(O)C(=O)OCc2c1cc1n(c2=O)Cc2cc3c([N+](=O)[O-])cccc3nc2-1	–	–
COc1ccc(C(=O)NCc2nc(-c3cccc(NC(=O)c4ccc(C)s4)c3)oc2C)cc1	–	–
CC[C@@]1([C@@H]2O[C@@H]([C@H]3O[C@@](O)(CO)[C@H](C)C[C@@H]3C)C[C@@H]2C)CC[C@H]([C@]2(C)CC[C@]3(C[C@H](O)[C@@H](C)[C@@H]([C@@H](C)[C@@H](OC)[C@H](C)C(=O)O)O3)O2)O1 (stereo in doubt)	–	–
O=C(O)COc1ccc(C(=O)c2cccs2)c(Cl)c1Cl	–	–
CC1(C)CC[C@]2(C(=O)O)CC[C@@]3(C)C(=CCC4[C@@]5(C)CCC(O)C(C)(C)C5CC[C@@]43C)C2C1 (stereo partly specified)	–	–
c1cncc(CNc2nc(-c3ccc4c(c3)OCO4)nc3ccccc23)c1	–	?
CC(CCc1ccc(O)cc1)N1CCOc2c(O)cc(-c3nc4ccccc4s3)cc2C1 (stereo unspecified)	–	–
CN(C)CCC=C1c2ccccc2COc2ccccc21	–	–
CC1(C)S[C@@H]2[C@H](NC(=O)[C@H](N)c3ccccc3)C(=O)N2[C@H]1C(=O)OCOC(=O)[C@@H]1N2C(=O)C[C@H]2S(=O)(=O)C1(C)C	–	–
